Measurements: PubChem BioAssay AID1159580 (chemical genetic matrix, 2015)
Among all 5,500 compounds or so, about 2,000 (36%) were called active. Inconclusive results (about 18%) are left out. Rule as the data show it: active = normalized growth mostly below about 0.91 (no sharp cut-off); inconclusive = no clear call, values can overlap the other calls; inactive = mostly above about 0.92. Some of the results follow.

Assay: chemical genetic growth profiling, strain panel (AID 1159580);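 also: tested at 20 µM; growth read once vehicle control cultures reached saturation at 30 °C; 1 = growth at the plate median or of vehicle wells; lower values mean less growth of the strain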
Conditions: S. cerevisiae deletion strains, growth OD

Measured: normalized growth

CC(=O)OCC(=O)[C@@]1(O)CC[C@H]2[C@@H]3CCC4=CC(=O)CC[C@]4(C)[C@H]3C(=O)C[C@@]21C
inactive: locus YAL040C, strain CLN3, active compounds read low 0.998 | locus YER002W, strain NOP16, active compounds read low 0.991 | locus YGR078C, strain PAC10, active compounds read low 1 | locus YNL175C, strain NOP13, active compounds read low 0.985 | locus YNL197C, strain WHI3, active compounds read low 0.982 | locus YNL224C, strain SQS1, active compounds read low 1.01 | locus YOR083W, strain WHI5 (second series), active compounds read low 0.976
